Assay results published in paper PMC4336329 (PLoS ONE, 2015).
Among all 310,000 compounds or so, about 14,000 (4.5%) showed an effect of 50% or more. Effects have a minus sign here. What follows is part of a selection rich in strong results, with near analogues and random picks from the rest.

Molecular target: human ether-à-go-go-related gene (hERG) potassium channel (human, UniProt Q12809)
Assay: primary screen, population patch clamp on CHO cells stably expressing hERG; higher = less effect of the substance
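Also: peak tail current of the secondary pulse compared with the same well before compound.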

human ether-à-go-go-related gene (hERG) potassium channel, sequence (Q12809 whole entry, looked up): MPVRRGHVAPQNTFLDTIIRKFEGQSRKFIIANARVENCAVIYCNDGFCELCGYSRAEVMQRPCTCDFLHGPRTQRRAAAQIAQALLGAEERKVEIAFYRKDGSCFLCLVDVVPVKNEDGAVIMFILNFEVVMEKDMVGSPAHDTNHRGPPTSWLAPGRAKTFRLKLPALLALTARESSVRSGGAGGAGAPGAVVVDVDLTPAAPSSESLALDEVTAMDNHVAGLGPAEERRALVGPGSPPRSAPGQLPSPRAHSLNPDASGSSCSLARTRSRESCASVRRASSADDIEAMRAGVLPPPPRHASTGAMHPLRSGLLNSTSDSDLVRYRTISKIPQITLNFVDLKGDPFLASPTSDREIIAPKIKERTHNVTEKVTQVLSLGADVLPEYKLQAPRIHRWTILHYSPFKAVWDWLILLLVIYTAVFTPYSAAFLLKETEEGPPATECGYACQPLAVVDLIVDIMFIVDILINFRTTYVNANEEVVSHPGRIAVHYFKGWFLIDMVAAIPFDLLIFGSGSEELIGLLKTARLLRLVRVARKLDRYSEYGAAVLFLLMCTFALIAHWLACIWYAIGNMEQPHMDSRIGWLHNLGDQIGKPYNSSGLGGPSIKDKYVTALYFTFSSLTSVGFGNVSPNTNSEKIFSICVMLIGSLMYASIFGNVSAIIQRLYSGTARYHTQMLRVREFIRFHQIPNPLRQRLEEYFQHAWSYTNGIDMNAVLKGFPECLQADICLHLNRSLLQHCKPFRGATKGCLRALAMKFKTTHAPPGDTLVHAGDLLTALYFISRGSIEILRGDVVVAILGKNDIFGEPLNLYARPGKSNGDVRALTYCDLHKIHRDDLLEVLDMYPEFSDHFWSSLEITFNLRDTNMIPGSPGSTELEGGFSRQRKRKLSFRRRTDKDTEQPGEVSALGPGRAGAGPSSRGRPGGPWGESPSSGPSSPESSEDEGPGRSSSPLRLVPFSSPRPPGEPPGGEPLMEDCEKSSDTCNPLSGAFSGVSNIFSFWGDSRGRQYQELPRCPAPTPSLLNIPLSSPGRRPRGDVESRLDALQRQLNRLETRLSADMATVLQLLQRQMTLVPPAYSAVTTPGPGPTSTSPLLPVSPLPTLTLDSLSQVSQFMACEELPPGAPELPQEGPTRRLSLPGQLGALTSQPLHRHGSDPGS

| SMILES | hERG current change (%, negative = inhibition) at 10uM [%] |
| --- | --- |
| COc1cc(OC)c(-c2sc(Nc3ccccc3)n[n+]2-c2ccc(F)cc2)cc1OC.[Cl-] | -0.831 |
| CCN(CCCNC(=O)CC(C(=O)N1CCc2ccccc21)n1ccnc1)c1cccc(C)c1 (stereo not drawn) | -65 |
| Cc1cc(Nc2ccc(N3CCOCC3)cc2)c2cccc(C)c2n1.Cl | -56.6 |
| Cc1ccc(CSc2nn3c(=O)c(C)nnc3s2)cc1 | -13.9 |
| COc1cccc(-c2nc(-c3ccccc3)no2)c1 | 1.72 |
| COc1ccc(-c2c[n+](CC(=O)OC3CC(C)CCC3C(C)C)c3n2CCC3)cc1.[Cl-] (stereo not drawn) | -69.3 |
| Cc1cccc(NC(=S)N(CCCN(C)C)Cc2cc3cc4c(cc3[nH]c2=O)OCO4)c1 | -52.7 |
| Cc1oc(-c2ccccc2)nc1CC(=O)O | 8.97 |
| O=C(CCNC(=O)c1ccc([N+](=O)[O-])cc1)Nc1ccccc1N1CCOCC1 | -64.3 |
| CC1C(c2ccccc2)C(C#N)(C#N)C2(C#N)C(=O)NC1(N)C2C (stereo not drawn) | -3.25 |
| CCOc1ncccc1C(=O)Nc1cc(S(=O)(=O)N2CCCCC2)ccc1Cl | 20.5 |
| Cc1ccc2cc(C3CC(c4ccco4)=NN3S(C)(=O)=O)c(Cl)nc2c1 (stereo not drawn) | -15 |
| CCCc1nnc(NC(=O)CCC(=O)N2CCN(CCOc3ccc(C)cc3)CC2)s1 | -51.2 |
| CCCCc1cc(=O)oc2c(C)c(OCC(=O)N3CCCC3)ccc12 | -64.8 |
| O=C(c1ccc([N+](=O)[O-])s1)N1CCN(c2cccc(Cl)c2)CC1 | -66.1 |
| Cc1ccc(CNC(=O)/C=C/C(=O)O)cc1 | -15.4 |
| NC(=S)Nc1ncc(C(F)(F)F)cc1Cl | 12.2 |
| COc1ccc(OC)c(-c2nc(C(=O)NCC3CCCO3)cc3c2[nH]c2ccccc23)c1 (stereo not drawn) | -59.1 |
| Cc1ccc(NC(=O)O/N=C/c2cccc([N+](=O)[O-])c2)cc1 | -15.8 |
| CCCCCCn1c(=O)[nH]c2c(c1=O)CCC2 | -3.06 |
| COC(=O)c1[nH]c2ccc(Cl)cc2c1NC(=O)CN1CCC(C(N)=O)CC1 | -2.26 |
| CCN(CC)CCN=Cc1c(O)n(Cc2ccccc2)c(=O)[nH]c1=O [14739636] | -31.3 |
| CCc1cc2c(=O)[nH]c(Cc3ccc(OC)cc3)nc2s1 | 2.16 |
| O=C(O)c1cccc(Nc2ncnc3ccccc23)c1 | 17.3 |
| O=C(COC(=O)C1CC2C=CC1C2)Nc1cccc(S(=O)(=O)N2CCCCCC2)c1 (stereo not drawn) | -23.2 |
| O=[N+]([O-])c1cc(C(F)(F)F)ccc1Oc1cccnc1[N+](=O)[O-] | -7.06 |
| Cc1ccc(S(=O)(=O)N(C)C)cc1NC(=O)CN1C(=O)NC(Cc2ccccc2)C1=O (stereo not drawn) | 8.61 |

| SMILES | hERG current change (%, negative = inhibition) at 10uM [%] |
| --- | --- |
| O=C(COC(=O)c1c(F)cccc1Cl)NC(=O)Nc1ccc2c(c1)OCCO2 | 12.4 |
| NC(=O)c1cc([N+](=O)[O-])ccc1N1CCCCC1 | -17.2 |
| CCn1c(SCC(=O)Nc2ccc(C(C)=O)cc2)nc2nc3c(cc2c1=O)COC(C)(C)C3 | 13.8 |
| COCCCNC(=O)CNC(=S)N(Cc1ccccc1F)C1CCCCC1 | 4.18 |
| N#C/C(=C\c1ccc([N+](=O)[O-])cc1)C(=O)NCCCn1ccnc1 | -59.5 |
| Cc1nc(CN2CCN(Cc3nc(C(c4ccccc4)c4ccccc4)no3)CC2)cs1 | -45.5 |
| CCn1c(-c2cc(-c3cc(OC)ccc3OC)nc3ccccc23)n[nH]c1=S | -10.3 |
| O=C(c1ccccn1)N1CCCC(N2CCN(c3cccc(C(F)(F)F)c3)CC2)C1 (stereo not drawn) | -28.8 |
| CNc1ncc(C(=O)c2ccccc2)s1 | -1.56 |
| CC(C)c1ccc(NC(=O)C2CSC3(C)CCC(=O)N23)cc1 (stereo not drawn) | 2.4 |
| O=[N+]([O-])c1ccc(Oc2cccc3cccnc23)c(Cl)c1 | -15.4 |
| C/C(=N\NC(=O)c1ccc(Cl)cc1)c1ccc(Br)s1 | 2.93 |
| CCC(C)NC(=O)CSc1nc2ccsc2c(=O)n1-c1ccc(OC)cc1 (stereo not drawn) | -3.72 |
| CSCCC(NC(=O)c1ccco1)C(=O)N(C)CC(=O)Nc1c(Cl)cccc1Cl (stereo not drawn) | 11.8 |
| CC(C)(C)C(=O)N1N=C(c2ccc(NS(C)(=O)=O)cc2)CC1c1cccs1 (stereo not drawn) | -18.6 |
| CCOC(=O)C1=C(CN2CCCCCC2)NC(=O)NC1c1ccc2c(c1)OCO2 (stereo not drawn) | -48.2 |
| COc1ccc(CCN2CCCC(CN(C)C(=O)c3ccoc3)C2)cc1 (stereo not drawn) | -72.9 |
| O=C(c1cccc2ccccc12)N1CCN(c2ccc([N+](=O)[O-])c(N3CCOCC3)c2)CC1 | -13.7 |
| COc1cc2nc(/C=C/c3cc(OC)c(OC)c(OC)c3)sc2cc1SC | 5.92 |
| O=C(C1CC(=O)N(c2ccc3c(c2)OCCO3)C1)N1CCN(Cc2ccccc2)CC1 (stereo not drawn) | 0.404 |
| Cc1c(Cl)cccc1NC(=O)CN1CCC(NC(=O)C2CCCCC2)CC1 | -0.0286 |
| O=C(NNC(=O)c1cc(Cl)ccc1O)c1ccc(NS(=O)(=O)c2cccs2)cc1 | -20.7 |
| COc1ccc(-c2noc(CCC(=O)NCCCN3CCN(c4ccccc4F)CC3)n2)cc1 | -61 |
| O=C(N/C(=C/c1cccs1)C(=O)N1CCOCC1)c1cccs1 | -8.41 |
| CCOc1ccc(N(CC(=O)NCCSCc2ccc(C)cc2)S(C)(=O)=O)cc1 | 10.1 |
| N#Cc1ccccc1NC(=S)Nc1ccc(F)cc1 | 16.2 |
| O=C(c1cccn2c(=O)c3cc(Cl)ccc3nc12)N1CCN(Cc2ccc3c(c2)OCO3)CC1 | -75.2 |
